± gives the standard deviation of the averaged measurements. Whole data set: some 33,000 sequences, median “E-score (rank enrichment, -0.5 to 0.5)” near -0.0043, cut for the highest 2% near 0.24. Many of the other results were omitted from the sample, so the highest values are more common in it than they were.
System: 2Sp-muMax20 (muMax20 with two 2,6-bis(methyl)pyridine Cys staples)
Assay: PBM 8-mer E-score (E-score (rank enrichment, -0.5 to 0.5)); higher = stronger preferential binding
Protocol: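 Protein binding microarray (universal PBM chip covering all 10-mers in fixed probe flanks) with chemically synthesized human Max(13-93) bHLH-LZ analogs (not full-length Max) bearing noncanonical residues (hArg, Tha, Aib, Nle at 65) and aromatic Cys staples. Read-out per 8-mer (and its reverse complement): E-score (rank-based enrichment, -0.5 to 0.5) and Z-score of median probe intensity.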

Question: Which “PBM 8-mer E-score” value does the source give for ACTATATA here?
Answer: 0.254 ± 0.018

Question: Which “PBM 8-mer E-score” value does the source give for CACGGACA here?
Answer: -0.212 ± 0.011

Question: CCTATATC was tested. Which “PBM 8-mer E-score” value did it give?
Answer: -0.0131 ± 0.064

Question: For CACAGGGC, which “PBM 8-mer E-score” value is on record?
Answer: -0.258 ± 0.027

Question: With CTTTAATA as the sequence, how does the “PBM 8-mer E-score” value read?
Answer: 0.207 ± 0.016

Question: AGCATACG was tested. Which “PBM 8-mer E-score” value did it give?
Answer: 0.02 ± 0.039

Question: How did the “PBM 8-mer E-score” value turn out when AATCGATA was run?
Answer: 0.122 ± 0.028

Question: How did the “PBM 8-mer E-score” value turn out when AAATTGAT was run?
Answer: 0.113 ± 0.046

Question: AGTGGGGG was tested. Which “PBM 8-mer E-score” value did it give?
Answer: -0.0461 ± 0.0062

Question: ATATATGC was tested. Which “PBM 8-mer E-score” value did it give?
Answer: 0.251 ± 0.052

Question: ACACACAA was tested. Which “PBM 8-mer E-score” value did it give?
Answer: 0.0759 ± 0.063

Question: Which “PBM 8-mer E-score” value does the source give for AAGGGGCT here?
Answer: 0.271 ± 0.019

Question: With ACATCATC as the sequence, how does the “PBM 8-mer E-score” value read?
Answer: 0.047 ± 0.02

Question: With CTATTCAG as the sequence, how does the “PBM 8-mer E-score” value read?
Answer: 0.00673 ± 0.056

Question: Which “PBM 8-mer E-score” value does the source give for ACTCGGGC here?
Answer: -0.209 ± 0.095

Question: AGAAACAA was tested. Which “PBM 8-mer E-score” value did it give?
Answer: 0.23 ± 0.034

Question: For GAAAATGC, which “PBM 8-mer E-score” value is on record?
Answer: 0.127 ± 0.028

Question: With CCCCGCCA as the sequence, how does the “PBM 8-mer E-score” value read?
Answer: 0.246 ± 0.071

Question: For CACATTAG, which “PBM 8-mer E-score” value is on record?
Answer: 0.00777 ± 0.035

Question: AAGATATC was tested. Which “PBM 8-mer E-score” value did it give?
Answer: 0.211 ± 0.14

Question: For ATAACTTA, which “PBM 8-mer E-score” value is on record?
Answer: 0.14 ± 0.043

Question: With ACCACGCA as the sequence, how does the “PBM 8-mer E-score” value read?
Answer: 0.0893 ± 0.0056

Question: How did the “PBM 8-mer E-score” value turn out when AAAATTCC was run?
Answer: 0.0483 ± 0.056

Question: With GATGTACA as the sequence, how does the “PBM 8-mer E-score” value read?
Answer: 0.165 ± 0.009

Question: How did the “PBM 8-mer E-score” value turn out when CCATGTGC was run?
Answer: 0.114 ± 0.025

Question: How did the “PBM 8-mer E-score” value turn out when AACCGTAA was run?
Answer: 0.0404 ± 0.047

Question: How did the “PBM 8-mer E-score” value turn out when GAAAGATA was run?
Answer: 0.0861 ± 0.022

Question: How did the “PBM 8-mer E-score” value turn out when ACCCTCCT was run?
Answer: -0.0498 ± 0.0072

Question: For GAAAGGCC, which “PBM 8-mer E-score” value is on record?
Answer: -0.146 ± 0.053

Question: How did the “PBM 8-mer E-score” value turn out when ATAATTGA was run?
Answer: 0.2552 ± 0.0018

Question: With CCCCCTCC as the sequence, how does the “PBM 8-mer E-score” value read?
Answer: -0.0372 ± 0.049

Question: CTGCATTA was tested. Which “PBM 8-mer E-score” value did it give?
Answer: 0.107 ± 0.025

Question: How did the “PBM 8-mer E-score” value turn out when ATATTTAC was run?
Answer: 0.159 ± 0.032

Question: Which “PBM 8-mer E-score” value does the source give for CTTTAAAC here?
Answer: 0.0827 ± 0.097

Question: For GCCCGGGA, which “PBM 8-mer E-score” value is on record?
Answer: -0.254 ± 0.03

Question: GCTATGCC was tested. Which “PBM 8-mer E-score” value did it give?
Answer: -0.00318 ± 0.017

Question: Which “PBM 8-mer E-score” value does the source give for ACACGTGC here?
Answer: 0.407 ± 0.024

Question: For GTAAACTA, which “PBM 8-mer E-score” value is on record?
Answer: 0.175 ± 0.032

Question: GGCACCAA was tested. Which “PBM 8-mer E-score” value did it give?
Answer: 0.0196 ± 0.084

Question: AATCTAAA was tested. Which “PBM 8-mer E-score” value did it give?
Answer: 0.0534 ± 0.04

Question: Which “PBM 8-mer E-score” value does the source give for GTGGGATA here?
Answer: 0.292 ± 0.047

Question: For TCCGAAAA, which “PBM 8-mer E-score” value is on record?
Answer: -0.0537 ± 0.063

Question: How did the “PBM 8-mer E-score” value turn out when CCCCCAAA was run?
Answer: -0.195 ± 0.075

Question: For ATCCAGTC, which “PBM 8-mer E-score” value is on record?
Answer: -0.0864 ± 0.015

Question: For AACGCGGA, which “PBM 8-mer E-score” value is on record?
Answer: -0.162 ± 0.14

Question: With AATAATGG as the sequence, how does the “PBM 8-mer E-score” value read?
Answer: 0.126 ± 0.043

Question: ATACCATC was tested. Which “PBM 8-mer E-score” value did it give?
Answer: 0.237 ± 0.021

Question: CGGCGGAG was tested. Which “PBM 8-mer E-score” value did it give?
Answer: -0.149 ± 0.039

Question: How did the “PBM 8-mer E-score” value turn out when ACCTTTGG was run?
Answer: -0.277 ± 0.058

Question: For CGGACAAA, which “PBM 8-mer E-score” value is on record?
Answer: -0.0707 ± 0.0079

Question: GATGCCGA was tested. Which “PBM 8-mer E-score” value did it give?
Answer: -0.0813 ± 0.081

Question: How did the “PBM 8-mer E-score” value turn out when CGTGGAAA was run?
Answer: 0.257 ± 0.038

Question: With AAAAGGTG as the sequence, how does the “PBM 8-mer E-score” value read?
Answer: -0.103 ± 0.028

Question: With ATGTAAAT as the sequence, how does the “PBM 8-mer E-score” value read?
Answer: 0.159 ± 0.029

Question: For GACCCGCC, which “PBM 8-mer E-score” value is on record?
Answer: 0.106 ± 0.0061

Question: TATCAACA was tested. Which “PBM 8-mer E-score” value did it give?
Answer: 0.139 ± 0.05

Question: With CGGTGGGA as the sequence, how does the “PBM 8-mer E-score” value read?
Answer: -0.0291 ± 0.0059

Question: GCACGTAC was tested. Which “PBM 8-mer E-score” value did it give?
Answer: 0.0252 ± 0.017

Question: Which “PBM 8-mer E-score” value does the source give for GGATATTA here?
Answer: 0.161 ± 0.084

Question: With CCCAACTA as the sequence, how does the “PBM 8-mer E-score” value read?
Answer: 0.161 ± 0.022

Question: Which “PBM 8-mer E-score” value does the source give for CGAAGTGC here?
Answer: 0.0928 ± 0.034

Question: Which “PBM 8-mer E-score” value does the source give for ATCTAGTC here?
Answer: -0.00402 ± 0.0038

Question: With GGCGGGGA as the sequence, how does the “PBM 8-mer E-score” value read?
Answer: 0.327 ± 0.0043

Question: How did the “PBM 8-mer E-score” value turn out when AAAATGCT was run?
Answer: 0.263 ± 0.0092

Question: For AATTGGGT, which “PBM 8-mer E-score” value is on record?
Answer: 0.2483 ± 0.0021

Question: ACATGTAC was tested. Which “PBM 8-mer E-score” value did it give?
Answer: 0.311 ± 0.0047

Question: Which “PBM 8-mer E-score” value does the source give for AGATTGTC here?
Answer: -0.0414 ± 0.0031

Question: With GCGATCGC as the sequence, how does the “PBM 8-mer E-score” value read?
Answer: 0.241 ± 0.049

Question: With GGCGCACC as the sequence, how does the “PBM 8-mer E-score” value read?
Answer: -0.281 ± 0.032

Question: How did the “PBM 8-mer E-score” value turn out when CACGTGAG was run?
Answer: 0.255 ± 0.005

Question: AACCCAAA was tested. Which “PBM 8-mer E-score” value did it give?
Answer: 0.0422 ± 0.03

Question: GAAGCCCC was tested. Which “PBM 8-mer E-score” value did it give?
Answer: -0.0537 ± 0.047

Question: With GATCGGTA as the sequence, how does the “PBM 8-mer E-score” value read?
Answer: 0.0193 ± 0.038

Question: TACAATAA was tested. Which “PBM 8-mer E-score” value did it give?
Answer: 0.321 ± 0.051

Question: With TACTATAA as the sequence, how does the “PBM 8-mer E-score” value read?
Answer: 0.261 ± 0.011

Question: Which “PBM 8-mer E-score” value does the source give for CACGCGCC here?
Answer: 0.262 ± 0.027

Question: AGTCACGA was tested. Which “PBM 8-mer E-score” value did it give?
Answer: -0.0662 ± 0.009

Question: How did the “PBM 8-mer E-score” value turn out when GACGTGGA was run?
Answer: 0.055 ± 0.0074

Question: ACTCTCTA was tested. Which “PBM 8-mer E-score” value did it give?
Answer: 0.158 ± 0.0044

Question: How did the “PBM 8-mer E-score” value turn out when AATATAGC was run?
Answer: 0.168 ± 0.047

Question: CGCCCATA was tested. Which “PBM 8-mer E-score” value did it give?
Answer: 0.0508 ± 0.075

Question: ACGGGGCG was tested. Which “PBM 8-mer E-score” value did it give?
Answer: 0.0718 ± 0.047

Question: AACAGGAA was tested. Which “PBM 8-mer E-score” value did it give?
Answer: -0.0894 ± 0.071

Question: With CACACGTC as the sequence, how does the “PBM 8-mer E-score” value read?
Answer: -0.0411 ± 0.069

Question: How did the “PBM 8-mer E-score” value turn out when CAGCACTC was run?
Answer: 0.0109 ± 0.049

Question: For ACGATACA, which “PBM 8-mer E-score” value is on record?
Answer: 0.0917 ± 0.079

Question: CGGCACCC was tested. Which “PBM 8-mer E-score” value did it give?
Answer: -0.139 ± 0.13

— the supplement of paper PMC12636033
